Compound activity as filed in PubChem BioAssay.
Compounds with a hit are over-represented: about 10% of the library has one in this group of screens.
NIH3T3 tox = cytotoxic compounds in NIH 3T3 cells | NIH 3T3 viability, CellTiter-Glo ATP luminescence, 48-72 h | Potency, µM (doses to about 96.7 µM), for inactives: top-dose activity change, negative = cytotoxicity, most hits filed as inhibitors | 4.3% of 94,000 active; also: % is scaled to controls: 0 for no effect and ±100 for the full control effect; nearly all actives have a fitted effect of over 55% in size
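Viability of NIH 3T3 cells after 48 or 72 hr compound treatment at 37 °C was assessed by CellTiter-Glo, with luminescence imaged following a 10 min room-temperature step.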
HEK cytotox = cytotoxic compounds in HEK 293 cells; HEK 293 viability, ATP luminescence (CellTiter-Glo), 48-72 h; Potency, µM (highest dose often 115 µM), for the others: at the top dose activity change, negative = cytotoxicity, hits mostly inhibitors; 6.6% of 94,000 active; also: % is scaled to controls: 0 for no effect and ±100 for the full control effect; nearly all actives have a fitted effect of over 60% in size
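qHTS cytotoxicity; HEK 293, 250 cells/well; compound pinned; 48 or 72 hr, 37 degree Celsius, 5% CO2, 95% humidity; CellTiter-Glo, 10 min RT; luminescence (ATP).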
NPR1 antag = human Npr1 receptor antagonism; HEK293 hNpr1 GloSensor cGMP, ANP-stimulated luminescence; Potency, µM (series often up to 46.3 µM), without a hit: top-dose activity change, negative = inhibition, hits mostly inhibitors; 1.6% of 76,000 active; calls by dose curve; also: % is scaled to controls: 0 for no effect and ±100 for the full control effect; nearly all actives have a fitted effect of over 60% in size
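HEK293 cells stably expressing human Npr1 and cGMP GloSensor pGS-40F, loaded 2 h with 2% GloSensor reagent, given compound 30 min at room temperature. Luminescence read before and 20 min after 0.1 nM hNppA.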
GPT2 inhibitor = inhibitors of human GPT2 alanine aminotransferase. Q8TD30. Recombinant GPT2, coupled pyruvate oxidase/HRP Amplex Red fluorescence. Potency, µM (doses to about 57.7 µM), inactives show at the top dose activity change, negative = inhibition, most hits filed as inhibitors. 0.25% of 100,000 active; also: % is scaled to controls: 0 for no effect and ±100 for the full control effect; nearly all actives have a fitted effect of over 60% in size
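Recombinant GPT2 (10ng/uL) with 250uM a-KG and 2mM L-alanine, 30 min at room temperature, in HEPES pH 7.5 buffer. Pyruvate detected by pyruvate oxidase/HRP/Amplex Red fluorescence after 30 min in the dark; AOA (50uM) as positive control.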
FLuc inh = inhibitors of firefly (Photinus pyralis) luciferase; P08659; purified P. pyralis luciferase, luminescence, biochemical; Potency, µM (highest dose often 115 µM), usual class: inhibitors; 2.5% of 76,000 active; AID 1347043; also: % is scaled to controls: 0 for no effect and ±100 for the full control effect; nearly all actives have a fitted effect of over 65% in size
Target sequence (P08659 whole entry, looked up): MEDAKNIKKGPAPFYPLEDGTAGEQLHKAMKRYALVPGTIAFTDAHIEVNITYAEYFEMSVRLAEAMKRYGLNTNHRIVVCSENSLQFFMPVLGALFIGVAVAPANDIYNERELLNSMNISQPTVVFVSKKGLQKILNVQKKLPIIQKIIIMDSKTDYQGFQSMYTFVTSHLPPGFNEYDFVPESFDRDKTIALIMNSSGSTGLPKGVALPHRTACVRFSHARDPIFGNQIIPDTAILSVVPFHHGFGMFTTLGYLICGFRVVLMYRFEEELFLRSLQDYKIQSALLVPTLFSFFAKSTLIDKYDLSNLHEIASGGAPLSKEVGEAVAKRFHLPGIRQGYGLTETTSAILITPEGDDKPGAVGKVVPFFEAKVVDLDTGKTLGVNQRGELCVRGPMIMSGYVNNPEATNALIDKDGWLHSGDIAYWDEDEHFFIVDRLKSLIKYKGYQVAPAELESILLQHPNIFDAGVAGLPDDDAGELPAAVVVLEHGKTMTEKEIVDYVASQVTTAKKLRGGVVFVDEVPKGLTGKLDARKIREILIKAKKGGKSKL
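Cell-free enzyme assay, 10nM P. pyralis luciferase, luciferin and ATP each at 10uM. Inhibition profiled over a 6-point titration, read as luminescence.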
NPR1 antag cnf = confirmation of human Npr1 natriuretic peptide receptor antagonists; shares compounds with NPR1 antag; HEK293 hNpr1 cGMP GloSensor luminescence, ANP-stimulated; Potency, µM (titrated, usually from 57.6 µM), inactives show at the highest dose activity change, negative = inhibition, usual class: inhibitors; 76% of 1,400 active; calls by dose curve; also: nearly all actives have a fitted effect of over 70% in size
NPR2 antag = antagonizes human Npr2, subtype selectivity check | AID 1347046 | Potency, µM (series often up to 57.6 µM), for the others: top-dose activity change, negative = inhibition, actives largely listed as inhibitors | shares compounds with NPR1 antag | 67% of 1,400 active | HEK293 hNpr2 GloSensor cGMP luminescence, CNP-stimulated; calls by dose curve; also: nearly all actives have a fitted effect of over 70% in size
FLuc counter = counter-screen for Npr1 antagonists: firefly luciferase inhibitors | shares compounds with NPR1 antag | purified FLuc enzyme, luminescence, Km substrate | Potency, µM (top dose mostly 57.6 µM), for inactives: at the highest dose activity change, negative = inhibition, actives largely listed as inhibitors | 0.7% of 1,400 active; also: 0% is about no effect
GloSensor ctrl = counter-screen for Npr1 antagonists: GloSensor control cell line | Potency, µM (highest dose often 57.6 µM), for inactives: at the top dose activity change, negative = inhibition, most hits filed as inhibitors | shares compounds with NPR1 antag | 69% of 1,400 active | HEK293 GloSensor cGMP, SNP-stimulated, luminescence; calls by dose curve; also: % is scaled to controls: 0 for no effect and ±100 for the full control effect; nearly all actives have a fitted effect of over 70% in size
The depositor's hits bear a star; i = inactive; ? = inconclusive; nt = no result given; [ ] = remark or other dose. Unless noted, calls follow the shape of the dose curve; as a rule, active = well fitted curve in the direction sought with a large enough effect; inconclusive = small, poorly fitted or top-dose-only effect, or another doubt; inactive = no such curve, though single readings can be large; an effect the other way counts as inactive or inconclusive. Potency is read from the fitted curve at half-maximal effect.

SMILES	NIH3T3 tox	HEK cytotox	NPR1 antag	GPT2 inhibitor	FLuc inh	NPR1 antag cnf	NPR2 antag	FLuc counter	GloSensor ctrl
CC1(C)[C@H](Cc2cc(-c3ccc(F)cc3)on2)C[C@@H]1NS(C)(=O)=O	?	71µM*	?	1%[88.5 µM]	?	40µM*	40µM*	-11%[86.2 µM]	35µM*
CC(Oc1ccccc1)C(=O)N1CCC(n2cc(-c3nc(-c4ccccc4)no3)nn2)CC1 (stereo not given)	?	20µM*	18µM*	-7%	i	24µM*	22µM*	-24%	24µM*
O=C(CN1CCCc2nc(-c3ccccc3)ncc2C1=O)NCCc1c[nH]c2ccccc12	?	?	10µM*	3%	i	27µM*	?	-10%	22µM*
CN1[C@@H](CCC(=O)N2CCN(c3ccccn3)CC2)CNC(=O)[C@@H]2[C@H]1CCN2Cc1ncc[nH]1	3%	-4%	-2%	-3%	i	nt	nt	nt	nt
Cc1noc(-c2cccc(OC3CN(C(=O)c4cnn(C)c4)C3)c2)n1	-14%	-3%	0%	i	i	nt	nt	nt	nt
Cc1cnc(CC2CCN(C(=O)C3CCCC3)C2)n1C1CC1 (stereo not given)	-25%	?	-1%	i	i	nt	nt	nt	nt
O=C(Nc1ccc(Oc2ccccc2)cc1)O[C@@H]1CO[C@H]2[C@@H]1OC[C@@H]2NC(=S)Nc1ccccc1	?	?	11µM*	i	i	9.7µM*	12µM*	-8%	6.9µM*
COc1ccc(CN2CCOC[C@H]2c2ncc(-c3ccc(C)cc3)[nH]2)cc1	100µM*	?	-26%[70.6 µM]	-6%[88.5 µM]	i	-29%[86.2 µM]	?	1%[86.2 µM]	-22%[86.2 µM]
O=C(NCCc1cccc(Oc2ccccc2)c1)[C@H]1CCC[C@H](O)C1	-35%	?	14µM*	1%[11.5 µM]	i	24µM*	22µM*	1%	22µM*
COCc1nc(-c2ccc(OC3CCN(Cc4ccc(C(F)(F)F)cc4)C3)cc2)no1 (stereo not given)	?	?	7.9µM*	i	i	8.6µM*	11µM*	2%	7.7µM*
O=C(C1CCCN1C(=O)C1CCCC1)N1CCC(N2Cc3cccn3C2=O)CC1 (stereo not given)	-4%	i	nt	i	nt	nt	nt	nt	nt
O=C(C1CC1)N1CCC(n2cc(-c3nc(-c4ccccc4)no3)nn2)CC1	?	?	?	i	i	?	?	-22%	?
CCc1ccc(N2CC(c3noc(-c4ccccn4)n3)CC2=O)cc1 (stereo not given)	-20%	6%	0%	i	i	nt	nt	nt	nt
COC(=O)[C@@H]1Cc2ncn(Cc3ccc(Cl)cc3)c2CN1C(=O)c1ccc(C(F)(F)F)cc1	?	?	-25%	-7%	i	?	-8%	0%	?
O=C(Nc1ccc(Cl)cc1Cl)c1cn2c(n1)CN(C(=O)c1ccccc1)CC2	?	?	nt	i	nt	22µM*	22µM*	-10%	19µM*
COc1ccc(C(=O)N[C@@H]2CCC[C@@H]2C(=O)N2CCN(c3ccccc3OC)CC2)cc1	-19%	?	-6%	i	i	nt	nt	nt	nt
